# Article PMC4336329 (PLoS ONE, 2015)
# Hit rate of the full screen: of about 310,000 compounds, about 14,000 (4.5%) showed an effect of 50% or more. The effect is printed as a negative number. Shown is part of a subset that was picked to be rich in strong results.
# Target: human ether-à-go-go-related gene (hERG) potassium channel (human, UniProt Q12809)
# Experiment: primary screen, population patch clamp on CHO cells stably expressing hERG; higher = less effect of the substance
# 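Note: peak tail current of the secondary pulse compared with the same well before compound.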
# Sequence of human ether-à-go-go-related gene (hERG) potassium channel (Q12809 whole entry, looked up): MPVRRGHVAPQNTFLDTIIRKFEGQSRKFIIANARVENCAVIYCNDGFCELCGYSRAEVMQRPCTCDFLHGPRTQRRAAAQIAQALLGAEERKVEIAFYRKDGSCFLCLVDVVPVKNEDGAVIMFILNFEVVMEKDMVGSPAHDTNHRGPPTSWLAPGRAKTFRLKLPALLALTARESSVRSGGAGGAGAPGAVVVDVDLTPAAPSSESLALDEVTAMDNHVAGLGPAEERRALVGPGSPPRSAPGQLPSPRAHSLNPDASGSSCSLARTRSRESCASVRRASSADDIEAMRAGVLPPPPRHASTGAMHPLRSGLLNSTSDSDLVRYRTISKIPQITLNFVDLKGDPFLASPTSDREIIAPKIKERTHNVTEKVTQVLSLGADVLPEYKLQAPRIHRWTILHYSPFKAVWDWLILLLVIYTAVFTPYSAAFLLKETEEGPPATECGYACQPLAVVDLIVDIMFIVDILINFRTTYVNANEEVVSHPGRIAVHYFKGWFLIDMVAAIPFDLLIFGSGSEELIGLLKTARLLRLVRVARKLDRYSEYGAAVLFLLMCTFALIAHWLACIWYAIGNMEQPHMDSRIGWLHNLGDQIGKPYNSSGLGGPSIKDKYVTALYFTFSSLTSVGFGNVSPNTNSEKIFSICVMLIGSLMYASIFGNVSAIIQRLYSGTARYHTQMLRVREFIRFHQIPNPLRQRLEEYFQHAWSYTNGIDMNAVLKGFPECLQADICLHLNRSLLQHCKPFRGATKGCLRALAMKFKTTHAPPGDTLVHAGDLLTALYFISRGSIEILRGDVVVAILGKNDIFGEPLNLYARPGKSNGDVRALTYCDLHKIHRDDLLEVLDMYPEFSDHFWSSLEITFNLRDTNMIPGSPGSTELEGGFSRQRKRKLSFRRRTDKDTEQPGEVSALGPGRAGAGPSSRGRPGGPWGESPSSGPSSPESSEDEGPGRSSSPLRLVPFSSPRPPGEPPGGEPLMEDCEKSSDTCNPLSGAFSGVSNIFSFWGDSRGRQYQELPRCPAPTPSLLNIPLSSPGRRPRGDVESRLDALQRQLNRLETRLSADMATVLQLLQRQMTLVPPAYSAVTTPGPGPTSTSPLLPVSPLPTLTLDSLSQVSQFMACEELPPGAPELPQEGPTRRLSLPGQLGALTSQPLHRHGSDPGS
row,SMILES,"hERG current change (%, negative = inhibition) at 10uM"
1,CN(C)CCN(C(=O)c1ccc(S(=O)(=O)N(C)c2ccccc2)cc1)c1nc2cc3c(cc2s1)OCCO3.Cl,-1.95%
2,CCOC(=O)C1CCN(CCC(=O)Nc2ccc(Br)c(C)c2)CC1,-62.8%
3,NC(N)=Nc1nc(-c2ccccc2)c2ccccc2n1,-40.1%
4,COc1ccc(NC(=O)C(NC(=O)CC2NC(=O)NC2=O)c2ccccc2)cc1 (centres unmarked),-2.49%
5,CCCCN(C(=O)c1ccc(S(=O)(=O)N2CCCC2)cc1)C1CCS(=O)(=O)C1 (centres unmarked),-0.0452%
6,O=C(Nc1ccc(S(=O)(=O)NCC2CCCO2)cc1)C1CC(=O)N(c2ccccc2)C1 (centres unmarked),3.16%
7,O=[N+]([O-])c1ccc(OCCCCN2CCCCC2)cc1,-69.4%
8,Cn1c(=O)c(C(=O)CN2CCN(Cc3ccc4c(c3)OCO4)CC2)c(N)n(Cc2ccccc2)c1=O,-66.8%
9,CC1(C)Cc2c(sc3nc4n(-c5ccccc5)c(=O)c(CCC(=O)O)nn4c(=O)c23)CO1,12.9%
10,Cc1ccc(SCc2nc(-c3ccccc3)no2)cc1,2.3%
11,O=C(CCS(=O)(=O)Cc1ccccc1)N1CCN(c2ccccc2)CC1,-7.79%
12,COc1ccc(CN(CC2CCCO2)C(=O)CN2C(=O)COc3ccccc32)cc1OC (centres unmarked),-15.8%
13,O=C(Cn1c(=O)oc2cc(S(=O)(=O)N3CCCC3)ccc21)N1CCc2ccccc2C1,-32.3%
14,COC(=O)c1ccc(C(C(=O)NCc2ccccc2)N(Cc2ccco2)C(=O)c2cnccn2)cc1 (centres unmarked),-25.4%
15,O=C(O/N=C\c1ccc(N2CCCCC2)c([N+](=O)[O-])c1)c1ccc(Cl)cc1Cl,-1.17%
16,Cc1ccccc1NC(=O)Cn1c(NCC(C)O)nc2ccccc21 (centres unmarked),-2.11%
17,CN(CC(=O)Nc1c(Cl)cccc1Cl)C(=O)CC1OC(=O)c2ccccc21 (centres unmarked),-2.8%
18,CCCCCn1c(SCC(=O)CC(=O)OCC)nc2cc(C(=O)N3CCC(C(N)=O)CC3)ccc2c1=O,-17.7%
19,CC(C)OC(=O)c1c(N)n(CC2CCCO2)c2nc3ccccc3nc12 (centres unmarked),-29.3%
20,C=CCn1cc(C(=O)NCc2ccco2)c(=O)c2cc(S(=O)(=O)N3CCCCCC3)ccc21,-36.4%
21,COc1cnn(-c2ccc([N+](=O)[O-])cc2)c(=O)c1Cl,-2.52%
22,O=C(CCn1c(=O)oc2ccccc21)N1CCN(c2ccc(F)cc2)CC1,-58%
23,CN(C)CCNC(=O)/C(=C/c1cccc([N+](=O)[O-])c1)NC(=O)c1ccccc1,-66.9%
24,Cc1cccc(N(CC(=O)N/N=C/c2ccccc2C(=O)O)S(C)(=O)=O)c1C,-28.9%
25,CS(=O)(=O)Nc1ccc(C(=O)NCc2ccco2)cc1,0.221%
26,CCN(CC)c1ccc(S(=O)(=O)N(CC)CC)cc1NC(=O)c1cccnc1,-72.5%
27,CC(C)(CNC(=O)c1cccc(NS(=O)(=O)c2ccc(Br)cc2)c1)N1CCOCC1,-33.7%

row,SMILES,"hERG current change (%, negative = inhibition) at 10uM"
1,CCN(C(=O)CSc1nc2ccccc2c(=O)n1CCOC)C1CCS(=O)(=O)C1 (centres unmarked),-61.2%
2,COc1ccc(NC(C)=O)cc1S(=O)(=O)N1CCN(Cc2cccs2)CC1,-3.53%
3,O=[N+]([O-])c1cccc(-c2nc3ccc([N+](=O)[O-])cc3[nH]2)c1,8.34%
4,CCCCSc1nnc(CCC)n1N,-2.49%
5,O=CN1CCCN(Cc2nc(Cc3ccccc3F)no2)CC1,16.1%
6,Cc1ccc(/C=N/NC(=O)CSc2nnc(-c3ccc(Cl)cc3)n2-c2ccccc2)o1,-39.5%
7,Nc1c(CO)nnn1-c1ccccc1,4.7%
8,Cc1ccc(C(C)C)c(OCCCNCc2cccnc2)c1.Cl,-37.5%
9,O=[N+]([O-])c1cccc(S(=O)(=O)[N-]c2nc3ccccc3nc2-n2cc[n+](Cc3ccccc3)c2)c1,-5.11%
10,Nc1nc(SCc2nc3sc4c(c3c(=O)[nH]2)CCCC4)n[nH]1,8.47%
11,O=C(NCC1CCCN(Cc2ccc3c(c2)OCCO3)C1)c1ccc2c(c1)OCO2 (centres unmarked),-18.8%
12,Cn1cnnc1Sc1cc(N2CCN(S(=O)(=O)c3ccc(Cl)c(Cl)c3)CC2)ccc1[N+](=O)[O-],-10.6%
13,Cc1ccc(C2=NS(=O)(=O)N(C)C(C(=O)NCc3ccc(F)cc3)=C2)cc1,-28.4%
14,CCOC(=O)N1CCN(Cc2nc3c(c(=O)n(C)c(=O)n3C)n2Cc2ccc(F)cc2)CC1,-36.2%
15,CCN(CC)CCN(C(=O)C1=COCCO1)c1nc2ccc(C)cc2s1.Cl,-78.3%
16,CCCCN(CCCNC(=O)CN1C(=O)COc2ccc(S(=O)(=O)N3CCC(C)CC3)cc21)Cc1ccccc1,-76.6%
17,Cc1cc(C)nc(N/C(=N\S(=O)(=O)Cc2ccccc2)Nc2cccc(Cl)c2C)n1,-3.72%
18,CN(Cc1ccc(Cl)cc1)C(=O)c1cc(S(=O)(=O)N2CCOCC2)ccc1N1CCCC1,-72.8%
19,COc1ccc(CCNCc2ccccc2F)cc1.O=C(O)C(=O)O,-22.8%
20,CC(C)(C)NC(=O)C(Cc1ccccc1)N1C(=O)c2ccccc2C1=O (centres unmarked),6.68%
21,NC(=O)C1CCN(C(=O)c2ccc3c(=O)n(Cc4ccco4)c(SCC(=O)c4ccccc4)nc3c2)CC1,6.75%
22,CC(C)(C)c1cc(NC(=O)COC(=O)c2ccc(O)cc2O)n(-c2ccccc2)n1,-79.3%
23,Cc1ccc(-n2c(O)c(C=NCCN3CCNCC3)c(=O)[nH]c2=S)cc1,22%
24,CC(CCc1ccccc1)NC(=O)Cc1ccccc1 (centres unmarked),2.65%
25,CC1CCN(C(=O)CSc2nnc(-c3ccncc3)n2C)CC1,6.41%
26,Cc1cccc(C(=O)NCC(=O)N2CCC2)c1,2.59%
27,COc1ccc(C)cc1Nc1n[n+](-c2ccccc2)c(-c2cccc(Cl)c2Cl)s1.[Cl-],10%

row,SMILES,"hERG current change (%, negative = inhibition) at 10uM"
1,Cn1c(SCc2nc3ccccc3s2)nnc1-c1cccs1,-36%
2,Cc1ccc(Cn2c(=N)c(C(=O)NC3CCCC3)cc3c(=O)n4ccccc4nc32)cc1,-92.7%
3,Cl.N=c1sccn1CC(=O)Nc1cccc(Oc2ccccc2)c1,-65.5%
4,NC(=O)c1cc([N+](=O)[O-])ccc1NCc1ccc(N)cc1,10.5%
5,Cc1ccc(C(=O)Oc2ccc(C(=S)N3CCOCC3)cc2)cc1,-7.84%
6,Cc1cc(C)c(S(=O)(=O)N2CCOC2CNC(=O)C(=O)NCCN(C)C)c(C)c1 (centres unmarked),13.1%
7,O=c1[nH]c(CN2CCN(S(=O)(=O)c3ccccc3C(F)(F)F)CC2)nc2sc3c(c12)CCCC3,10.9%
8,O=C(CN(Cc1ccc(F)cc1)C(=O)CCC(=O)Nc1ccccn1)NCCc1ccccc1,-15.7%
9,CCOC(=O)N1CCC(N2Cc3cccc(C(=O)Nc4cccc(F)c4)c3C2=O)CC1,-72.1%
10,Cc1ccc(CN(C(=O)c2ccco2)C(C(=O)NC2CCCC2)c2cccnc2)cc1 (centres unmarked),-1.98%
11,CCCCN(C)CCNC(=O)CSCc1ccc(C)cc1.O=C(O)C(=O)O,-37.5%
12,Cc1ccc(-c2nc(NCCN(C)C)c3ccccc3n2)cc1,-44.9%
13,COC(CNC(=O)c1cn(C)c2ccc(S(=O)(=O)N(C)C3CCCCC3)cc2c1=O)OC,-21.5%
14,O=C(/C=C/c1cccc([N+](=O)[O-])c1)c1ccc2c(c1)OCCO2,3.36%
15,Cc1cccc(NS(=O)(=O)c2cccc(C(=O)NCC3(N4CCCCC4)CCCCC3)c2)c1,-89.9%
16,COc1ccc(/C=C/C(=O)NC(=S)N2C[C@H]3C[C@H](C2)c2cccc(=O)n2C3)cc1OC,6.67%
17,CCN(CC)C(=O)c1ccc2c(c1[N+](=O)[O-])C(=O)c1ccccc1C2=O,6.69%
18,Nc1cccc(C(=O)Nc2cccc3ncccc23)c1,23.8%
19,CCOC(=O)C1CCN(CCC(=O)Nc2ccc(C)cc2)CC1,-32.4%
20,COCC(C)NC(=O)CSc1nc2ccccc2n1CCc1ccccc1 (centres unmarked),-8.53%
21,CS(=O)(=O)Nc1ccccc1C(=O)NCc1ccco1,-2.03%
22,COc1ccc(C(=O)NCCNc2ccc([N+](=O)[O-])cc2)cc1OC,-1.31%
23,Cc1cccc(NC(=O)c2cc3c(=O)n4ccccc4nc3s2)c1,10.8%
24,CC1(c2ccccc2)NC(=O)N(CC(=O)Nc2cc(S(=O)(=O)N3CCOCC3)ccc2Cl)C1=O (centres unmarked),-7.82%
25,CC(Oc1ccc2c3c(c(=O)oc2c1)CCCC3)C(=O)NCc1ccncc1 (centres unmarked),4.36%
26,Cc1c(C(=O)N(C)Cc2ccc(OC(F)F)cc2)oc2ccccc12,-69.9%
